Measured values published in PubChem BioAssay (NCI).
The panel holds about 83,000 compounds, 20% with a hit somewhere; the sample as a whole holds those more often.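 Cell lines were cultured in 96-well plates, exposed to a single compound concentration, and assessed for percent growth 48 hours later.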 Values without a mark were called inactive. Activity calls are given as the source filed them. The calls were made as follows: active = growth percent below 10; inactive = the rest.

system: MDA-MB-468 breast; test: NCI-60 one-dose screen, 48 h (100 = growth as untreated, 0 = no growth, -100 = all killed); settings: 10 µM unless noted

SMILES	growth
CS(=O)(=O)OCCN(CCOS(C)(=O)=O)c1ccc(/C=N/Nc2ccc([N+](=O)[O-])cc2[N+](=O)[O-])cc1	87.9%
CC(=O)Nc1cc(F)cc(-c2ccc3[nH]cc(-c4ccccc4)c3n2)c1	-21.9% (active)
CC1(C(N)=O)CCC(C(=O)O)C1(C)C (configuration not stated)	99.2%
O=S(=O)(NCCNc1nccc(-c2c(-c3ccc(F)c(O)c3)nc3occn23)n1)c1ccccc1	59.6%
CCC(=O)N1C/C(=C/c2ccc(Br)cc2)C(=O)/C(=C/c2ccc(Br)cc2)C1	-91.5% (active)
C/C(=N\NC(=O)c1ccc(C(C)(C)C)cc1)c1ccc(O)cc1O	-26.3% (active)
CC(C)(C)n1cc(-c2ccnc(NCCCNS(=O)(=O)c3cccc4ccccc34)c2)c(-c2cccc(O)c2)n1	10.7%
